Reference: PubChem BioAssay (NCATS)
Several values for one entry are separate records, joined by “and”; a condition that tells them apart may be missing. Identical values can stand only once. Results filed as inconclusive are left out. Activity calls are given as the source filed them. The call rests on the fitted dose curve; in most records, active means well fitted curve in the direction sought with a large enough effect; inconclusive means small, poorly fitted or top-dose-only effect, or another doubt; inactive means no such curve, though single readings can be large; an effect the other way counts as inactive or inconclusive.

Experiments:
[1] = Viability qHTS for spleen associated tyrosine kinase inhibitor (SYKi) naive MV4-11 cells (AID 1963823); further: nearly all actives have a fitted effect of over 40% in size
How it was run: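 Cells: MV4-11, SYK inhibitor naive, 500 per well. Treatment: library compounds, 72 hr, 37 C, 5% CO2. Read-out: CellTiter-Glo luminescence after 10 min RT.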

[2] = Quantitative highthroughput screen to assess conditional lethalithy of NOMO1 cells grown in RPMI1640 with untreated serum (RPMI+s) (AID 1963876); further: nearly all actives have a fitted effect of over 35% in size;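 on Viability: 100% = DMSO wells and 0% = empty wells without cells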
How it was run: (§1)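 Each medium arm—HPLM with 10% dialyzed FBS, or RPMI1640 with 5 mM glucose and 10% untreated or dialyzed FBS—was screened against an 11-point, 3-fold compound titration for 48 h at 37 °C, with CellTiter-Glo luminescence as endpoint.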

[3] = Quantitative highthroughput screen to assess conditional lethalithy of NOMO1 cells grown in RPMI1640 with dialyzed fetal bovine serum (RPMI+ds) (AID 1963877); further: nearly all actives have a fitted effect of over 30% in size;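 on Viability: series mostly up to about 46 µM; 100% = DMSO control wells and 0% = empty wells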
How it was run: as §1

[4] = Quantitative highthroughput screen to assess conditional lethalithy of NOMO1 cells grown in Human Plasma-Like Medium with dialyzed fetal bovine serum (HPLM+ds) (AID 1963878); further: nearly all actives have a fitted effect of over 35% in size;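 on Viability: 100% = DMSO wells and 0% = empty wells on each plate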
How it was run: as §1

[5] = Quantitative highthroughput screen to assess conditional lethalithy of P12 Ichikawa cells grown in Human Plasma-Like Medium with dialyzed fetal bovine serum (HPLM+ds) (AID 1963879); conditions: Potency: viability; further: nearly all actives have a fitted effect of over 35% in size; on Viability: series mostly up to about 46 µM
How it was run: as §1

[6] = Quantitative highthroughput screen to assess conditional lethalithy of SEM cells grown in RPMI1640 with dialyzed fetal bovine serum (RPMI+ds) (AID 1963884); further: nearly all actives have a fitted effect of over 35% in size;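 on Viability: series mostly up to about 46 µM; 100% = DMSO control wells and 0% = empty wells without cells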
How it was run: as §1

[7] = Cellular viability qHTS for adrenocortical cancer (ACC) cell line NCI-H295R (AID 1963990); further: nearly all actives have a fitted effect of over 60% in size
How it was run: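 Luminescent ATP read-out (CellTiter-Glo, 20 min RT) after 48 h drug exposure of NCI-H295R cells; a titration up to 46 uM final. Data normalized to doxorubicin (100% inhibition) and DMSO (0%); 4-parameter fit gives IC50, max response.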

[8] = Quantitative highthroughput screen to assess conditional lethalithy of P12 Ichikawa cells grown in RPMI1640 with dialyzed fetal bovine serum (RPMI+ds) (AID 1963880); conditions: Potency: P12-Ichikawa viability; further: nearly all actives have a fitted effect of over 35% in size;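 on Viability: 100% = DMSO wells and 0% = empty wells on each plate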
How it was run: as §1

[9] = Quantitative highthroughput screen to assess conditional lethalithy of P12 Ichikawa cells grown in RPMI1640 with untreated serum (RPMI+s) (AID 1963881); conditions: Potency: viability; further: nearly all actives have a fitted effect of over 35% in size;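 on Viability: series mostly up to about 46 µM; 100% = DMSO wells and 0% = empty wells without cells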
How it was run: as §1

[10] = Quantitative highthroughput screen to assess conditional lethalithy of SEM cells grown in RPMI1640 with unreated serum (RPMI+s) (AID 1963883); further: nearly all actives have a fitted effect of over 35% in size;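 on Viability: 100% = DMSO wells and 0% = empty wells without cells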
How it was run: as §1

[11] = Cellular viability qHTS for adrenocortical cancer (ACC) cell line SW-13 (AID 1963989); conditions: SW-13 ACC cells viability, CellTiter-Glo, 48 h; activity (max response): hits give low values; further: nearly all actives have a fitted effect of over 65% in size;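 on activity (max response): cells grown in serum-free medium with ITS supplement; on the % scale 0 is the no-effect control and ±100 the full control effect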
How it was run: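 SW-13 cells in ITS-supplemented serum-free DMEM were plated overnight, then exposed for 48 h at 37C to compound titrations (up to 46 uM final). Viability was read by CellTiter-Glo luminescence; four-parameter logistic fits gave IC50 and efficacy.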

[12] = Quantitative highthroughput screen to assess conditional lethalithy of SEM cells grown in Human Plasma-Like Medium with dialyzed fetal bovine serum (HPLM+ds) (AID 1963882); further: nearly all actives have a fitted effect of over 35% in size; on Viability: series mostly up to about 46 µM
How it was run: as §1
Potency means the concentration at half of the fitted maximal effect.

CC(O)(C#Cc1ccc2c(c1)N(c1nc(N)ncc1Cl)CC2)c1nccs1 (centres undefined)
active: Potency [1] 13 µM
inactive: Potency [2] | Potency [3] | Potency [4] | Potency [5] | Potency [6]

Oc1ccc2ccccc2c1SSc1c(O)ccc2ccccc12
active: Potency [1] 5.9 µM and 11.6 µM | Potency [7] 31.6 µM
inactive: Potency [2] | Potency [3] | Potency [4] | Potency [5]

C[C@H](NC(=O)[C@@H](O)c1cc(F)cc(F)c1)C(=O)N[C@@H]1C(=O)N(C)c2ccccc2-c2ccccc21
inactive: Potency [1] | Potency [2] | Potency [3] | Potency [4] | Potency [5] | Potency [8] | Potency [9] | Potency [10] | activity (max response) [11] -11.3%

O=C(O)c1cccnc1Nc1cccc(C(F)(F)F)c1
inactive: Potency [1] | Potency [2] | Potency [3] | Potency [4] | Potency [5] | Potency [8] | Potency [9] | Potency [12]

Clc1ccc(C(c2ccccc2Cl)C(Cl)Cl)cc1 (centres undefined)
inactive: Potency [1] | Potency [2] | Potency [3] | Potency [4] | Potency [5] | Potency [8] | Potency [9] | activity (max response) [11] -27.3%
active: Potency [7] 13 µM

C[C@H](NC(=O)Cc1cc(F)cc(F)c1)C(=O)N[C@@H]1C(=O)N(C)c2ccccc2-c2ccccc21
inactive: Potency [1] | activity (max response) [11] -7.45%
active: Potency [2] 11.8 µM | Potency [3] 14.8 µM | Potency [4] 4.69 µM | Potency [5] 2.64 µM | Potency [8] 7.43 µM | Potency [9] 7.43 µM | Potency [12] 4.18 µM | Potency [10] 1.18 µM | Potency [6] 3.32 µM

Cc1c(CCOc2ccc(C(=O)O)cc2)c2cc(Cl)ccc2n1C(c1ccccc1)c1ccccc1
active: Potency [5] 14.8 µM
inactive: Potency [1] | Potency [2] | Potency [3] | Potency [4] | Potency [8] | Potency [9] | Potency [12] | Potency [10] | Potency [6] | activity (max response) [11] -0.782% | Potency [7]

CC(=O)N(C)C1(c2ccccc2)CCN(CCC[C@]2(c3ccc(Cl)c(Cl)c3)CCCN(C(=O)c3ccccc3)C2)CC1
active: Potency [1] 4.11 µM | Potency [2] 1.87 µM | Potency [3] 1.87 µM | Potency [4] 0.526 µM | Potency [8] 2.96 µM | Potency [9] 7.43 µM | Potency [12] 0.662 µM | Potency [10] 0.743 µM | Potency [6] 1.05 µM

COc1ccc(C2Sc3ccccc3N(CCN(C)C)C(=O)C2OC(C)=O)cc1 (centres undefined)
inactive: Potency [1] | Potency [2] | Potency [3] | Potency [4] | Potency [5] | Potency [8] | Potency [9] | Potency [10] | Potency [6]

Cc1ccc(-c2ncn(-c3ccc(Nc4nccc(-c5cccc(N6CCOCC6)c5)n4)cc3)n2)cn1
inactive: activity (max response) [11] 11.5%
active: Potency [1] 2.35 µM | Potency [2] 0.372 µM | Potency [3] 0.372 µM | Potency [4] 0.296 µM | Potency [8] 0.372 µM | Potency [9] 0.296 µM | Potency [12] 0.235 µM | Potency [10] 0.118 µM | Potency [6] 0.148 µM

Cc1cccc(-c2[nH]c(C(C)(C)C)nc2-c2ccc3c(c2)OCO3)n1
active: Potency [1] 2.35 µM | Potency [2] 8.33 µM | Potency [3] 9.35 µM | Potency [4] 10.5 µM | Potency [5] 9.35 µM | Potency [8] 11.8 µM | Potency [9] 10.5 µM | Potency [12] 8.33 µM | Potency [10] 9.35 µM | Potency [6] 9.35 µM | Potency [11] 7.94 µM | Potency [7] 4.47 µM

Cc1ccc(NC(=O)C2(c3ccc4c(c3)OC(F)(F)O4)CC2)nc1-c1cccc(C(=O)O)c1
inactive: Potency [1] | activity (max response) [11] 4.62% | Potency [7]
active: Potency [2] 0.166 µM | Potency [3] 0.209 µM | Potency [4] 0.187 µM | Potency [5] 0.187 µM | Potency [9] 0.148 µM | Potency [12] 0.0935 µM | Potency [10] 0.0743 µM | Potency [6] 0.0833 µM

CCCc1nc(C)c2c(=O)[nH]c(-c3cc(S(=O)(=O)N4CCN(CC)CC4)ccc3OCC)nn12
active: Potency [2] 9.35 µM | Potency [3] 9.35 µM | Potency [4] 9.35 µM | Potency [5] 16.6 µM | Potency [8] 9.35 µM | Potency [9] 10.5 µM | Potency [12] 11.8 µM | Potency [10] 9.35 µM | Potency [6] 7.43 µM
inactive: Potency [1] | activity (max response) [11] -1.6% and 3.7% | Potency [7]

CC(=O)[C@H]1CC[C@H]2[C@@H]3CC=C4C[C@@H](O)CC[C@]4(C)[C@H]3CC[C@]12C
inactive: Potency [2] | Potency [3] | Potency [4] | Potency [5] | Potency [8] | Potency [12] | Potency [6] | activity (max response) [11] 14.9% and 3.3% | Potency [7]
active: Potency [1] 5.96 µM

CC(C)[C@H](CO)Nc1nc(Nc2cccc(Cl)c2)c2ncn(C(C)C)c2n1
active: Potency [1] 2.59 µM | Potency [2] 2.09 µM | Potency [3] 2.35 µM | Potency [4] 0.743 µM | Potency [5] 4.18 µM | Potency [8] 5.9 µM | Potency [9] 8.33 µM | Potency [12] 1.32 µM | Potency [11] 22.4 µM | Potency [7] 20 µM
